From PubChem BioAssay (NCATS)
A number with no mark means an inactive call. Calls follow the shape of the dose curve; as a rule, active = well fitted inhibition curve with a large enough effect; inconclusive = small, poorly fitted or top-dose-only effect; inactive = flat fitted curve, though single readings scatter.

Each compound was assayed on Nanoluciferase (engineered Oplophorus gracilirostris luciferase) (assay: Primary Nanoluciferase (NLuc) qHTS assay for identification of artifact compounds. (AID 1845222)). Settings: NLuc-conditioned medium, Nano-Glo luminescence, 5 min; series mostly up to 54.1 µM; activity, negative = inhibition: at the top concentration.
Text: PI: Alexander Tropsha Ph.D.
UNC Eshelman School of Pharmacy
University of North Carolina, Chapel Hill, North Carolina
Hits from high-throughput screening (HTS) of chemical libraries are often false positives due to their interference with the assay detection technology. In response to this problem, we generated the largest publicly available library of chemical liabilities and developed a free webtool to predict HTS artifacts, both of which are described herein. More specifically, we generated, curated, and integrated HTS datasets for thiol reactivity, redox activity, and luciferase (firefly and nano) activity. Using these curated datasets, we developed and validated several Quantitative Structure-Interference Relationship (QSIR) models to predict nuisance behavior. […] These models were employed for virtual profiling of the National Center for Advancing Translational Science's (NCATS) in-house library, and 256 compounds for each assay were selected for the experimental validation of nuisance behavior. The BA for these external predictions ranged from 58 to 78% for compounds within the applicability domains of the models. […] The models developed in this study, along with aggregation models previously developed by our group (SCAM Detective) were implemented in "Liability Predictor," an online tool which may be used as part of chemical library design or for triaging HTS hits. Both the models and the curated datasets are publicly available at https://liability.mml.unc.edu/.
SEQUENCE No. (e.g., 1, 2, 3, etc.); […] (e.g., Cells, Incubation, Reagent, etc.); VALUE; DESCRIPTION.
1; Reagent; 2 uL; Nanoluciferase media.
2; Compounds and control; 16 nL; Kalypsis pin tool (Wako USA) equipped with a 1536-well pin head.
4; Reagent; 2 uL; Luciferase enzyme.
6; Detection; Luminescence, ViewLux microplate reader.
NOTES (numbers refer to Sequence numbers above)
1. Medium was collected from the culture flasks of NLuc-expressing S16 cells (80% confluent) prior to cell plating, filtered through a 0.22um filter, and frozen at -20C prior to use. Media was diluted (1:55) and 2 uL was dispensed into all wells of a 1536-well assay plate (solid-bottom white plate; Greiner Bio One, Monroe, NC).
2. A Wako Pin-tool (Wako Automation, Richmond, VA) was used to transfer 16 nL of compounds (consisting of 7-plates in qHTS format, final concentration range 18.3 nM to 114 uM) or control Cilnidipine (final concentration range 623 nM to 80 uM).
3. 15 min. incubation at room temperature protected from light.
4. 2 uL of NLuc substrate (1:100 in Nano-Glo luciferase buffer; Nano-Glo luminescence assay, Promega, Madison, WI) was dispensed for a final assay volume of 4 uL.
5. Plates were centrifuged (121xg, 15 seconds) and incubated for 5 minutes.
6. Samples were read for luminescence on a ViewLux CCD imager (PerkinElmer). Data were normalized to no-enzyme (0% activity) and no-inhibitor (DMSO; 100%) controls and the resulting percent inhibition data were fitted to a 4-parameter Hill equation using NCATS in-house software.

Point of comparison: `CC(=O)Nc1ccc(NC(=S)NC(=O)c2ccc(C(C)(C)C)cc2)cc1`, “activity, negative = inhibition” value 3.86%. Against it:
- CC(C)(C)c1ccc(CN2CCN(C(c3ccccc3)c3ccc(Cl)cc3)CC2)cc1 (configuration not stated) — lower, 0%
- CCN(CC)CCOCCOC(=O)C(CC)(CC)c1ccccc1 — lower, 3.63%
- COc1ccc(C[C@H](C)NC[C@@H](O)c2ccc(O)c(NC=O)c2)cc1 — lower, 0.721%
- CO[C@H]1C[C@@H]2CC[C@@H](C)[C@@](O)(O2)C(=O)C(=O)N2CCCC[C@H]2C(=O)O[C@H]([C@H](C)C[C@@H]2CC[C@@H](OC(=O)C(C)(CO)CO)[C@H](OC)C2)CC(=O)[C@H](C)/C=C(\C)[C@@H](O)[C@@H](OC)C(=O)[C@H](C)C[C@H](C)/C=C/C=C/C=C/1C — lower, 2.66%
- C[C@H]1O[C@@H](O[C@H]2[C@@H](O)C[C@H](O[C@H]3[C@@H](O)C[C@H](O[C@H]4CC[C@@]5(C)[C@H](CC[C@@H]6[C@@H]5C[C@@H](O)[C@]5(C)[C@@H](C7=CC(=O)OC7)CC[C@]65O)C4)O[C@@H]3C)O[C@@H]2C)C[C@H](O)[C@@H]1O — lower, -11.3%
- C[C@]12CC[C@@H]3c4ccc(OC(=O)c5ccccc5)cc4CC[C@H]3[C@@H]1CC[C@@H]2O — lower, 0.436%
- C=C1[C@H](CO)[C@@H](O)C[C@@H]1n1cnc2c(=O)[nH]c(N)nc21 — lower, -3.98%
- CC1CC(OC(=O)C(O)c2ccccc2)CC(C)(C)C1 (configuration not stated) — lower, -8.61%
- C/C(=C\C(=O)OCCCCCCCCC(=O)O)C[C@@H]1OC[C@H](C[C@@H]2O[C@H]2[C@@H](C)[C@H](C)O)[C@@H](O)[C@H]1O — lower, -8.88%
- C=C1CC[C@H](O)CC1=C/C=C1\CCC[C@]2(C)[C@@H]([C@H](C)/C=C/[C@H](C)C(C)C)CC[C@@H]12 — lower, 3.75%
- N[C@@H](Cc1cc(I)c(Oc2ccc(O)c(I)c2)c(I)c1)C(=O)O — lower, -10.9%
